Active and inactive are the calls of the source.

The record followed here is PubChem BioAssay.

For assay [1], the system named is Human papillomavirus type 1a protein E7 (residues 44-93). Briefly: small molecules binding HPV E7 44-93 – biochemical, small-molecule microarray, residues 44-93, 635 nm fluorescence, primary screen (AID 1108).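 Note: E7 fragment applied at 1 µg/mL in TBST for 1 h at 4 C; score combines spot fluorescence with its signal to noise ratio.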 The conditions noted are these: fluorescence 635 nm, higher = more signal.
Assay [2] is described as follows: hepatitis C replication reporter changes, two-sided – Huh7 cells, luciferase reporter, HCV replication inhibitor project, primary screen (AID 1109).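 Note: huh7 hepatoma cells harbouring a luciferase neomycin HCV replicon reporter; luciferase luminescence as measure of HCV replicon replication; test concentration not given here.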 The conditions noted are these: Huh7 HCV replicon luciferase reporter, 48 h; higher = more signal.
Assay [3] concerns the target Left-right determination factor 2 (Homo sapiens) (UniProt O00292). Briefly: small molecules binding LEFTY2 protein – biochemical, small-molecule microarray, 635 nm fluorescence scan, primary screen (AID 1110). The conditions noted are these: higher = more signal.
Assay [4] deals with Calmodulin-1 (Homo sapiens) (UniProt P0DP23). Briefly: small molecules binding calmodulin-1 with EGTA – biochemical, small-molecule microarray, Cy5-labelled CALM1, profiling panel (AID 1111).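 Note: labelled calmodulin applied in Tris saline Tween buffer holding calcium plus EGTA and DTT.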 The following applies: Cy5-CALM1 binding fluorescence, higher = more signal.
The target is the same in assay [5]. Briefly: small molecules binding Ca-loaded calmodulin-1 – biochemical, small-molecule microarray, Cy5-labelled CALM1, plus calcium, artefact control for SMM control-protein annotation, profiling panel (AID 1112).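 Note: score merges spot fluorescence with signal to noise from triplicate slides.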 The following applies: Cy5-CALM1 binding fluorescence, higher = more signal.
Assay [6] is described as follows: probe aWnt5a binding to arrayed compounds – biochemical, biotinylated probe, 635/667 nm fluorescence, primary screen (AID 1113).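 Note: score merges 667 nm fluorescence intensity with signal-to-noise per printed feature.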 The conditions noted are these: small-molecule microarray, higher = more signal.
The nature of assay [7]: probe aShh binding to arrayed compounds – biochemical, biotinylated probe, 635/667 nm fluorescence, primary screen (AID 1114).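 Note: probe is biotin-labelled aShh protein from a stem cell growth factor screen; measures binding of labelled protein to compounds printed on the slide; score merges feature fluorescence at 667 nm with signal-to-noise.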 The following applies: small-molecule microarray, higher = more signal.
Assay [8] in a line: probe aNog binding to arrayed compounds – biochemical, biotinylated probe, 635/667 nm fluorescence, primary screen (AID 1115).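 Note: probe is biotinylated aNog protein used at 0.15 µg/mL for 1 h at 4 C; z-score combines 667 nm fluorescence of each spot with its signal to noise.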 The conditions noted are these: small-molecule microarray, higher = more signal.
Assay [9] addresses Torsin-1A-interacting protein 1 (Homo sapiens) (UniProt Q5JTV8). Briefly: compound microarray binding of lysate hLAP1 – cell lysate, small-molecule microarray, COS7 lysate, 635/667 nm fluorescence, primary screen (AID 1116). The conditions noted are these: 635 nm fluorescence, higher = more signal.
The target in assay [10] is Alpha-bungarotoxin (Bungarus multicinctus) (UniProt P60615). Briefly: compounds binding labelled alpha-BTX control protein – biochemical, small-molecule microarray, Alexa647 label, 635/667 nm fluorescence, artefact control for SMM control protein annotation, profiling panel (AID 1117). The conditions noted are these: alpha-BTX-A647 binding fluorescence, higher = more signal.
Chain of Alpha-bungarotoxin (Bungarus multicinctus) (P60615 whole entry, looked up): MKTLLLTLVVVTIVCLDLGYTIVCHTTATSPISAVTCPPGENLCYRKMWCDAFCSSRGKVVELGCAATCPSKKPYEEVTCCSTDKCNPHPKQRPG

Assay [11] has as its target Albumin (Bos taurus) (UniProt P02769). Briefly: compounds binding labelled BSA control protein – biochemical, small-molecule microarray, Alexa647 label, 635/667 nm fluorescence, artefact control for SMM control protein annotation, profiling panel (AID 1118).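 Note: score merges 667 nm emission intensity and signal-to-noise per printed compound spot.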 The conditions noted are these: BSA-A647 binding, fluorescence 635 nm, higher = more signal.
A short description of assay [12]: probe aXIP binding to arrayed compounds – biochemical, NeuroSMM set, 635/667 nm fluorescence, primary screen (AID 1119).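 Note: probe is the protein aXip251-270 applied at 1 µg/mL to compound-printed slides; binding of probe to printed compounds measured as 667 nm fluorescence plus signal to noise.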 The conditions noted are these: small-molecule microarray, higher = more signal, called active from +8 up or from −8 down.
Assay [13] can be described thus: probe aNOTCH3 binding on compound microarray – biochemical, small-molecule microarray, 635/667 nm fluorescence, primary screen (AID 1120).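 Note: probe is a biotin-tagged antibody raised against NOTCH3 rather than NOTCH3 protein; score merges spot fluorescence near 667 nm with spot signal to noise.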 The following applies: higher = more signal.
Assay [14] can be described thus: probe aNOTCH2 binding on compound microarray – biochemical, small-molecule microarray, 635/667 nm fluorescence, primary screen (AID 1121).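 Note: score merges feature fluorescence read at 667 nm with its signal to noise.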 The following applies: higher = more signal.
The target of assay [15] is Carbonic anhydrase 2 (Homo sapiens) (UniProt P00918). Briefly: compounds binding carbonic anhydrase 2 – biochemical, small-molecule microarray, Alexa647-labelled CAII, profiling panel (AID 1122). The conditions noted are these: CAII-A647 binding fluorescence, higher = more signal.
The nature of assay [16]: COS7 lysate on small-molecule microarray, probe aHis, 635 nm (AID 1123).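 Note: z-score combines 667nm fluorescence intensity with signal-to-noise per printed compound spot.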 The conditions noted are these: COS7 cell lysate, fluorescence, higher = more signal.
Assay [17] in a line: probe aLAP1 signal on lysate-treated microarray – cell lysate, small-molecule microarray, COS7 lysate, primary screen (AID 1124).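 Note: lysate comes from COS7 cells expressing LAP1 and is applied at 0.3 µg/mL; score merges spot fluorescence near 667 nm with signal-to-noise over triplicate slides.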 The following applies: probe aLAP1, fluorescence, higher = more signal.
For assay [18], the system named is Sam68 (KHDRBS1). Briefly: compounds binding KHDRBS1 protein – biochemical, small-molecule microarray, 635 nm fluorescence, primary screen (AID 1125).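 Note: score merges 667 nm channel intensity with signal to noise over triplicate slides.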 The following applies: higher = more signal.
In assay [19] the test system is Chordin-like protein 2 (CHRDL2). Briefly: compounds binding chordin-like 2 – biochemical, small-molecule microarray, 635 nm fluorescence, primary screen (AID 1126).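 Note: printed compound slides probed with Chrdl2 protein at 4 µg/mL for 1 h at 4 C; score merges 667 nm emission intensity with signal to noise over three replicate slides.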 The conditions noted are these: fluorescence 635 nm, higher = more signal.
Assay [20] addresses Concanavalin-A (Canavalia ensiformis) (UniProt P02866). Briefly: compounds binding concanavalin A lectin – biochemical, small-molecule microarray, Alexa647 label, 635 nm, artefact control for SMM control protein annotation, primary screen (AID 1127).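 Note: z combines 667 nm emission intensity with signal-to-noise across three replicate slides.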 The conditions noted are these: ConA-A647 binding fluorescence, higher = more signal.

Chain of Torsin-1A-interacting protein 1 (Homo sapiens) (Q5JTV8 whole entry, looked up): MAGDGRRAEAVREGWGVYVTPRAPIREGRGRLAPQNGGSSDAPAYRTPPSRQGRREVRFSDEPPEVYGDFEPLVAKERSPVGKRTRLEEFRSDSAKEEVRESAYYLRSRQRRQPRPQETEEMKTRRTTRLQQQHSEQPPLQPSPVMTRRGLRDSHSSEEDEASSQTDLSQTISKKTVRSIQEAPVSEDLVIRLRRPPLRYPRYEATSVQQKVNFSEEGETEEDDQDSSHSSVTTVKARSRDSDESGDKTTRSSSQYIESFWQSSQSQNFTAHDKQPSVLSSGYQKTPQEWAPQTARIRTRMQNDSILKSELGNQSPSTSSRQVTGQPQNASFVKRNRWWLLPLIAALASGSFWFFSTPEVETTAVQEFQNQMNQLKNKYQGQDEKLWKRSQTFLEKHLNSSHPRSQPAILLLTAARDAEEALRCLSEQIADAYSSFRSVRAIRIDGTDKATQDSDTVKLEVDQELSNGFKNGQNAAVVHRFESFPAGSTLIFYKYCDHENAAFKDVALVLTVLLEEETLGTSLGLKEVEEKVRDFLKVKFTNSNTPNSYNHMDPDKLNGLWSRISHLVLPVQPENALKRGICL
Chain of Left-right determination factor 2 (Homo sapiens) (O00292 whole entry, looked up): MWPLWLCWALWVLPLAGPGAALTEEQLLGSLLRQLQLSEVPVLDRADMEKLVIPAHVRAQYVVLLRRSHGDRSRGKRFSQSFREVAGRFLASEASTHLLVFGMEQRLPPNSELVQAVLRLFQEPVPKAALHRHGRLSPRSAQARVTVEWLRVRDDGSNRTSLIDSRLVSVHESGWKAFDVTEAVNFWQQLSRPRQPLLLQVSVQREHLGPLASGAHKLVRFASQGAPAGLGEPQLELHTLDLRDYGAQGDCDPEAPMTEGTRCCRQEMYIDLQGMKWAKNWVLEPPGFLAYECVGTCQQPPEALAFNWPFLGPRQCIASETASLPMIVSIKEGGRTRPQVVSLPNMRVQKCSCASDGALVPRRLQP
Chain of Albumin (Bos taurus) (P02769 whole entry, looked up): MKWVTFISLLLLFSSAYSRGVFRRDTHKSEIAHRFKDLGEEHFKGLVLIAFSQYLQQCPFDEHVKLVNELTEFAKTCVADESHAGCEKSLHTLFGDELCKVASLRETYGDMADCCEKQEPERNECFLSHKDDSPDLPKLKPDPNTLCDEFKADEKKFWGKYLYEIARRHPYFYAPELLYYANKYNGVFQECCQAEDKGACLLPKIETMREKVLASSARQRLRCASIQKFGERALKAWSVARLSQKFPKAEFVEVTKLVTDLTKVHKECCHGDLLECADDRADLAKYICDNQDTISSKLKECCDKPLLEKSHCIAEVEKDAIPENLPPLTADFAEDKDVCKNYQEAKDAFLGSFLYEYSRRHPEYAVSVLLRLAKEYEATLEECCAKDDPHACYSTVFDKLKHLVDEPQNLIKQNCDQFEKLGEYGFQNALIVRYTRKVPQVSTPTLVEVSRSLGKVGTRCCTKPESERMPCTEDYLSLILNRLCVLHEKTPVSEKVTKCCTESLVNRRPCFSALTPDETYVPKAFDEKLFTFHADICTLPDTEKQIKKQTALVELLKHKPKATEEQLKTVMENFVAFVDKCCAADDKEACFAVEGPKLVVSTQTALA
Chain of Concanavalin-A (Canavalia ensiformis) (P02866 whole entry, looked up): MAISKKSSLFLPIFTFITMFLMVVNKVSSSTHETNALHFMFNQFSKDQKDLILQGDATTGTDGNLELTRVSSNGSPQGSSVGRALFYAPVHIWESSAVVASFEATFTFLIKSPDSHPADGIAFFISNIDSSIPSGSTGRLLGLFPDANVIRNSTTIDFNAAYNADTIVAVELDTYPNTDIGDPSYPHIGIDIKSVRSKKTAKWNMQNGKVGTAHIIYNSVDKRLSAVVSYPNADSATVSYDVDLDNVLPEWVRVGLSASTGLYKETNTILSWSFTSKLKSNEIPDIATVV

Regarding `O=C(c1ccccc1)N1Cc2ccccc2[C@@H]2OC(c3ccc(OCCCO)cc3)=N[C@]2(Cc2ccccc2)C1=O`, the composite z-score in [1] is 1.29; in [3], 0.243; in assay [4], 0.978; in [5], -0.0808; in assay [6], 0.0825; in [7], -0.305. In addition, the composite z-score in [8] was -0.364; in assay [9] it was 0.215; in [10] it was 1.19; in assay [11], 0.383; in assay [13], 0.225; in assay [14], -0.18. Moreover, the composite z-score in assay [15] was found to be 0.554; in assay [16], 1.38; in [17], 0.482; in assay [18], 1.31; in assay [19], 0.061; in assay [20] it was 1.13. Moreover, the z-score in assay [2] is -1.58. In addition, the composite Z-score in [12] is 0.07 (inactive).
As to `O=C1c2ccccc2[C@](Cc2ccccc2I)(C(=O)NC2CC2)[C@H](c2ccc(CO)cc2)N1C1CCCCC1`, the composite z-score in assay [1] was 1.46; in assay [3], 0.272; in assay [4], 0.675; in [5], 0.0028; in assay [6], -0.176; in [7], -0.421. Further, the composite z-score in assay [8] is -0.0067; in [9], 0.547; in assay [10] it was 1.38; in [11], 0.767; in assay [13], 0.174; in assay [14], -0.0551. In addition, the composite z-score in [15] was 0.636; in [16], 2.12; in assay [17], 1.49; in assay [18], 1.22; in assay [19], 0.273; in assay [20] it was 1.2. The z-score in [2] was -1.62. Moreover, the composite Z-score in assay [12] is 0.0542 (inactive).
With `CCCC[C@@H]1C[C@H]1[C@@H](NC(=O)c1ccco1)c1ccc(Cl)cc1`, the composite z-score is 1.28 in assay [1]; 0.232 in assay [3]; 1.68 in assay [4]; 1.1 in assay [5]; -0.0125 in assay [6]; 0.336 in [7]. Further, the composite z-score in assay [8] was 0.314; in [9], 1.4; in assay [10] it was 1.33; in assay [11], 0.796; in [13] it was 0.193; in assay [14] it was -0.0164. Further, the composite z-score was 0.637 in assay [15]; 1.99 in [16]; 0.65 in assay [17]; 1.33 in assay [18]; -0.414 in assay [19]; 1.07 in [20]. Further, the z-score in assay [2] is -2.37. The composite Z-score in assay [12] was -0.0717 (inactive).
In the case of `C=CCC(OC(C)=O)[C@@H]1[C@@H](N(Cc2ccc(-c3cccc(C(F)(F)F)c3)o2)C(=O)Cc2ccc(F)cc2)c2cc(OCCCO)ccc2N1C(=O)Cc1ccc(OC)cc1` (stereo not given in full), the composite z-score in assay [1] is -2.04; in assay [3], -0.665; in [4], -0.718; in [5], -0.751; in assay [6], -0.18; in [7], -0.138. Further, the composite z-score is -0.463 in assay [8]; -0.354 in assay [9]; -0.167 in assay [10]; -0.0141 in assay [11]; -0.0918 in assay [13]; -0.124 in assay [14]. Further, the composite z-score in assay [15] is -0.498; in assay [16], -1; in assay [17], -0.348; in [18], -3.75; in [19] it was 0.149; in assay [20], -1.29. In assay [2], the z-score is -1.36. For the same compound, the composite Z-score in assay [12] was -0.105 (inactive).
Take `COc1ccc([Si](C)(C)[C@H]2[C@H](CC(=O)N3Cc4ccccc4C[C@H]3CO)O[C@@]3(C(=O)N(Cc4ccc(N5CCC5=O)cc4)c4ccccc43)[C@@H]2C)cc1`: the composite z-score was 1.37 in assay [1]; 1.22 in [3]; 1.02 in [4]; -0.89 in [5]; 0.0158 in assay [6]; -0.144 in [7]. Besides, the composite z-score in [8] is 1.65; in [9], 1.45; in assay [10] it was 0.548; in assay [11], 0.402; in [13], -0.0014; in [14], 0.581. Further, the composite z-score is 0.516 in [15]; 1.51 in assay [16]; 1.19 in assay [17]; 1.29 in assay [18]; 1.4 in assay [19]; 1.13 in [20]. This compound returned a z-score in assay [2] of -3.99. Also, the composite Z-score in assay [12] was -0.39 (inactive).
